{"source": "the supplement of paper PMC12636033", "note": "± gives the standard deviation of the averaged measurements. Whole data set: some 33,000 sequences, median “E-score (rank enrichment, -0.5 to 0.5)” near -0.0068, cut for the highest 2% near 0.24. This is one part of a sample in which the highest values are shown more often than they occur.", "data": [{"system": "muMax20 (Max(13-93) K31hArg/K57hArg, M65Nle)", "experiment": "PBM 8-mer E-score (E-score (rank enrichment, -0.5 to 0.5)); higher = stronger preferential binding", "procedure": "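Protein binding microarray (universal PBM chip covering all 10-mers in fixed probe flanks) with chemically synthesized human Max(13-93) bHLH-LZ analogs (not full-length Max) bearing noncanonical residues (hArg, Tha, Aib, Nle at 65) and aromatic Cys staples. Read-out per 8-mer (and its reverse complement): E-score (rank-based enrichment, -0.5 to 0.5) and Z-score of median probe intensity.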", "values": [{"sequence": "ACAAACCC", "PBM 8-mer E-score": "0.11 ± 0.054"}, {"sequence": "AAACGCGA", "PBM 8-mer E-score": "0.0862 ± 0.15"}, {"sequence": "ACAATCAC", "PBM 8-mer E-score": "0.228 ± 0.053"}, {"sequence": "GGTAAACA", "PBM 8-mer E-score": "0.163 ± 0.037"}, {"sequence": "CACATGTC", "PBM 8-mer E-score": "0.12 ± 0.087"}, {"sequence": "CTGATATA", "PBM 8-mer E-score": "0.0184 ± 0.051"}, {"sequence": "CCTAATTA", "PBM 8-mer E-score": "0.0515 ± 0.15"}, {"sequence": "CGATTACC", "PBM 8-mer E-score": "-0.0103 ± 0.049"}, {"sequence": "AATAAAAT", "PBM 8-mer E-score": "0.0637 ± 0.011"}, {"sequence": "CCCTGCAC", "PBM 8-mer E-score": "-0.03728 ± 0.00027"}, {"sequence": "AAGACCCT", "PBM 8-mer E-score": "0.0269 ± 0.086"}, {"sequence": "CTGTAATA", "PBM 8-mer E-score": "0.175 ± 0.023"}, {"sequence": "ATACAGTG", "PBM 8-mer E-score": "0.2396 ± 0.0022"}, {"sequence": "ATAAACGA", "PBM 8-mer E-score": "0.229 ± 0.033"}, {"sequence": "AATTATTG", "PBM 8-mer E-score": "0.191 ± 0.012"}, {"sequence": "CTTTCAAC", "PBM 8-mer E-score": "0.0143 ± 0.071"}, {"sequence": "AGCATTTC", "PBM 8-mer E-score": "0.141 ± 0.0034"}, {"sequence": "AACGTGTC", "PBM 8-mer E-score": "0.145 ± 0.043"}, {"sequence": "ATGCGCAC", "PBM 8-mer E-score": "-0.00186 ± 0.029"}, {"sequence": "ATCAAACA", "PBM 8-mer E-score": "0.29 ± 0.056"}, {"sequence": "ACATTAAC", "PBM 8-mer E-score": "0.175 ± 0.0064"}, {"sequence": "CTACATAG", "PBM 8-mer E-score": "0.138 ± 0.14"}, {"sequence": "ACCGCCCC", "PBM 8-mer E-score": "0.0617 ± 0.15"}, {"sequence": "TATAACAA", "PBM 8-mer E-score": "0.258 ± 0.015"}, {"sequence": "ATCATAAA", "PBM 8-mer E-score": "0.212 ± 0.046"}, {"sequence": "TCTTATAA", "PBM 8-mer E-score": "0.115 ± 0.051"}, {"sequence": "ATAGTAGG", "PBM 8-mer E-score": "0.0443 ± 0.12"}, {"sequence": "GACGTGAC", "PBM 8-mer E-score": "0.0637 ± 0.034"}, {"sequence": "AAATATAT", "PBM 8-mer E-score": "0.2435 ± 0.0013"}, {"sequence": "ATATTCAC", "PBM 8-mer E-score": "0.181 ± 0.12"}, {"sequence": "CCCTTTCG", "PBM 8-mer E-score": "-0.143 ± 0.066"}, {"sequence": "CTCCCAGC", "PBM 8-mer E-score": "-0.118 ± 0.04"}, {"sequence": "TCGCTACA", "PBM 8-mer E-score": "0.115 ± 0.042"}, {"sequence": "ACGTGGAG", "PBM 8-mer E-score": "0.245 ± 0.14"}, {"sequence": "ATACAAAT", "PBM 8-mer E-score": "0.273 ± 0.038"}, {"sequence": "AGAATAAT", "PBM 8-mer E-score": "0.116 ± 0.05"}, {"sequence": "CTTAGTAA", "PBM 8-mer E-score": "0.0409 ± 0.1"}, {"sequence": "CAAAAACG", "PBM 8-mer E-score": "0.111 ± 0.068"}, {"sequence": "ACATGTCG", "PBM 8-mer E-score": "0.189 ± 0.086"}, {"sequence": "TAAACAAA", "PBM 8-mer E-score": "0.184 ± 0.008"}, {"sequence": "ATCGGTGC", "PBM 8-mer E-score": "-0.0954 ± 0.028"}, {"sequence": "GGTAATAA", "PBM 8-mer E-score": "0.0931 ± 0.008"}, {"sequence": "GAAATGTA", "PBM 8-mer E-score": "0.0974 ± 0.0077"}, {"sequence": "AGTATAAA", "PBM 8-mer E-score": "0.213 ± 0.011"}, {"sequence": "ACATGAAC", "PBM 8-mer E-score": "0.0854 ± 0.018"}, {"sequence": "ATAGCGCG", "PBM 8-mer E-score": "0.0731 ± 0.084"}, {"sequence": "AAAAGTAT", "PBM 8-mer E-score": "0.249 ± 0.044"}, {"sequence": "GACGGCCA", "PBM 8-mer E-score": "-0.0819 ± 0.046"}, {"sequence": "CCCGAGGA", "PBM 8-mer E-score": "-0.233 ± 0.074"}, {"sequence": "CGAAACAG", "PBM 8-mer E-score": "-0.176 ± 0.0078"}, {"sequence": "CACCTAGC", "PBM 8-mer E-score": "0.0921 ± 0.017"}, {"sequence": "ACCCCGTC", "PBM 8-mer E-score": "-0.138 ± 0.05"}, {"sequence": "AGTATAGC", "PBM 8-mer E-score": "-0.0321 ± 0.19"}, {"sequence": "CACACGTG", "PBM 8-mer E-score": "0.426 ± 0.074"}, {"sequence": "AATAGTAT", "PBM 8-mer E-score": "0.24 ± 0.012"}, {"sequence": "AGCTTTGC", "PBM 8-mer E-score": "-0.066 ± 0.034"}, {"sequence": "CAAAGGCC", "PBM 8-mer E-score": "0.0435 ± 0.035"}, {"sequence": "GTAACAAA", "PBM 8-mer E-score": "0.197 ± 0.067"}, {"sequence": "ATTTGTAC", "PBM 8-mer E-score": "0.176 ± 0.038"}, {"sequence": "CCACGTAG", "PBM 8-mer E-score": "-0.156 ± 0.06"}, {"sequence": "AGTAGCTC", "PBM 8-mer E-score": "-0.0686 ± 0.0062"}, {"sequence": "CACAAAAC", "PBM 8-mer E-score": "0.165 ± 0.027"}, {"sequence": "AAACGTGG", "PBM 8-mer E-score": "0.201 ± 0.0053"}, {"sequence": "ATATTAAA", "PBM 8-mer E-score": "0.326 ± 0.0046"}, {"sequence": "AGGGCAAA", "PBM 8-mer E-score": "-0.0293 ± 0.034"}, {"sequence": "CATCCGGA", "PBM 8-mer E-score": "-0.0933 ± 0.064"}, {"sequence": "ACAAATCA", "PBM 8-mer E-score": "0.237 ± 0.12"}, {"sequence": "ATCTACTG", "PBM 8-mer E-score": "-0.00673 ± 0.085"}, {"sequence": "ATAAGGAA", "PBM 8-mer E-score": "0.0142 ± 0.076"}, {"sequence": "ATAAAGTC", "PBM 8-mer E-score": "0.239 ± 0.082"}, {"sequence": "CATATAGA", "PBM 8-mer E-score": "0.145 ± 0.049"}, {"sequence": "CACTCGAG", "PBM 8-mer E-score": "-0.165 ± 0.12"}, {"sequence": "TGTTATAA", "PBM 8-mer E-score": "0.279 ± 0.056"}, {"sequence": "GTGACACA", "PBM 8-mer E-score": "0.0546 ± 0.001"}, {"sequence": "CGCATTAA", "PBM 8-mer E-score": "-0.00237 ± 0.005"}, {"sequence": "AGTGTGTG", "PBM 8-mer E-score": "0.0857 ± 0.065"}, {"sequence": "AACACATG", "PBM 8-mer E-score": "0.317 ± 0.053"}, {"sequence": "CTGTGTTA", "PBM 8-mer E-score": "0.0692 ± 0.087"}, {"sequence": "TAAGAGAA", "PBM 8-mer E-score": "-0.0222 ± 0.03"}, {"sequence": "TGCCTGAA", "PBM 8-mer E-score": "-0.00136 ± 0.071"}, {"sequence": "GCGTGGTA", "PBM 8-mer E-score": "0.148 ± 0.095"}, {"sequence": "GTATATAA", "PBM 8-mer E-score": "0.202 ± 0.069"}, {"sequence": "TAACGTGA", "PBM 8-mer E-score": "0.101 ± 0.052"}, {"sequence": "TAAGCTGA", "PBM 8-mer E-score": "0.0855 ± 0.056"}, {"sequence": "CCGTGATA", "PBM 8-mer E-score": "-0.0912 ± 0.033"}, {"sequence": "AACGTGAG", "PBM 8-mer E-score": "0.0485 ± 0.088"}, {"sequence": "GTACTTCA", "PBM 8-mer E-score": "0.237 ± 0.13"}]}]}
